Measured values as given in PubChem BioAssay (NCATS).
Inconclusive results are not listed. Activity calls are given as the source filed them. Unless noted, calls come from the whole dose curve; as a rule, active = well fitted curve in the direction sought with a large enough effect; inconclusive = small, poorly fitted or top-dose-only effect, or another doubt; inactive = no such curve, though single readings can be large; an effect the other way counts as inactive or inconclusive.

How the values were obtained:
[1] = biological target: Cytochrome P450 1A2 (Homo sapiens) (UniProt P05177); assay: p450-cyp1a2 (AID 410; calls by dose curve; note: potency is the fitted concentration of half-maximal effect)
Summary of the method: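 Read-out is luminescence from luciferin produced by CYP1A2 demethylation of Luciferin-ME (100uM, at Km). Detection reagent stopped the 60 min NADPH-dependent reaction; signals were normalized to 57 uM furafylline.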

[2] = biological target: Glucocorticoid receptor (Homo sapiens) (UniProt P04150); assay: GR-GFP Redistribution (AID 450;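 active = compounds whose dose series gives a full or clear partial fitted curve of increased nuclear translocation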; note: potency is the fitted concentration of half-maximal effect)
[3] = biological target: Glucocorticoid receptor (Homo sapiens) (UniProt P04150); assay: GR-EFC Redistribution (AID 451; calls by dose curve; note: potency is the fitted concentration of half-maximal effect); details: CHO-K1 GR-EFC translocation, beta-gal luminescence, 2 h
Summary of the method: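 Translocation of GR-ED fusion to nuclear EA restores b-gal, read by luminescence after 1 h room-temperature detection. Engineered CHO-K1 biosensor cells, 1,000/well, exposed 2 h at 37 C to titrations up to 46 uM final.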

[4] = biological target: Mitogen-activated protein kinase 10 (Mus musculus) (UniProt Q61831); assay: JNK3 AlphaScreen Assay (AID 530; active = well fitted curve in either direction with a large enough effect, not every such curve was filed as active;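 note: kinase came from lysate of stimulated human HepG2 cells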; note: potency is the fitted concentration of half-maximal effect)
Summary of the method: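 Kinase buffer: 20 mM Tris-HCl pH 7.6, 10 mM MgCl2, 1 mM DTT, 0.1 mM Na3VO4, 0.01% Tween-20; ATP 10 uM. Substrate biotin-GST-cJun(1-79), enzyme from activated HepG2 lysates. Detection by Ser73 phospho-antibody AlphaScreen.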

[5] = biological target: 3',5'-cyclic-AMP phosphodiesterase 4B (Homo sapiens) (UniProt Q07343); assay: qHTS Assay for Inhibitors of PDE-IV (AID 607; active = well fitted activation curve with a large enough effect in the main read-out, with a control signal flat, not every such curve was filed as active)
Summary of the method: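 Live HEK293 cells with a modified cyclic nucleotide-gated (CNG) channel report intracellular cAMP via membrane-potential dye fluorescence (ex 535/em 590 nm). Endogenous PDE-IV was targeted. Compounds were tested at up to 22.9 uM final; RO 20-1724 100 uM served as control.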

[6] = biological target: Cytochrome P450 2C9 (Homo sapiens) (UniProt P11712); assay: qHTS Assay for Inhibitors and Substrates of Cytochrome P450 2C9 (AID 883); note: nearly all actives have a fitted effect of over 60% in size; note: potency is the fitted concentration of half-maximal effect
Summary of the method: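 Inhibition of CYP2C9 is scored as loss of luminescence, with 57uM sulphaphenazole defining 100% inhibition. Substrate Luciferin-H is used at 100uM, equal to its KM; enzyme at 10nM in 25mM KPO4, 60 min at 37C with NADPH regeneration.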

[7] = biological target: Cytochrome P450 2C19 (Homo sapiens) (UniProt P33261); assay: qHTS Assay for Inhibitors and Substrates of Cytochrome P450 2C19 (AID 899); note: nearly all actives have a fitted effect of over 60% in size; note: potency is the fitted concentration of half-maximal effect
Summary of the method: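 5nM enzyme + 10uM Luciferin-H EGE (=KM), 50mM KPO4; cpd pin-transferred, 10 min 37C; NADPH regen, 60 min 37C; stopped w/ luciferin detection reagent, 20 min; luminescence. Normalized to 57uM ketoconazole (AC100).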

[8] = biological target: DNA dC->dU-editing enzyme APOBEC-3G (Homo sapiens) (UniProt Q9HC16); assay: qHTS for inhibitors of Vif-A3G interactions: Validation (AID 588379)
Summary of the method: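 Yellow fluorescence (Ex 488, Em 500-530) of Vif-coexpressing HeLa A3G-eYFP cells, scanned by Acumen cytometer, reports blocked A3G degradation. Cells plated at 700/well overnight at 37 deg C before compound addition, then a further overnight compound incubation at 37 deg C.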

[9] = biological target: Cytochrome P450 3A4 (Homo sapiens) (UniProt P08684); assay: qHTS Assay for Activators of Cytochrome P450 3A4 (AID 885); note: nearly all actives have a fitted effect of over 65% in size
Summary of the method: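 Using 20nM recombinant human CYP3A4 in potassium phosphate (200mM), substrate Luciferin-PPXE at 25uM, luminescent luciferin detection followed a 60-min RT NADPH reaction; data scaled to 57 uM ketoconazole.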

[10] = biological target: Cytochrome P450 2D6 (Homo sapiens) (UniProt P10635); assay: qHTS Assay for Inhibitors and Substrates of Cytochrome P450 2D6 (AID 891); note: nearly all actives have a fitted effect of over 60% in size; note: potency is the fitted concentration of half-maximal effect
Summary of the method: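 Luminescent read-out of luciferin formed by 5 nM human CYP2D6 demethylating 30 uM Luciferin-ME EGE (Km level) over 60 min at room temperature after NADPH regeneration addition. Data normalized to full inhibition by 1.43 uM quinidine.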

[11] = biological target: Cytochrome P450 3A4 (Homo sapiens) (UniProt P08684); assay: qHTS Assay for Inhibitors and Substrates of Cytochrome P450 3A4 (AID 884); note: nearly all actives have a fitted effect of over 50% in size; note: potency is the fitted concentration of half-maximal effect
Summary of the method: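 Luminescent readout of luciferin produced by CYP3A4 (20 nM) dealkylation of Luciferin-PPXE, 25 uM (its KM). NADPH-driven reaction ran 60 min at RT after 10 min compound preincubation; data scaled to 57 uM ketoconazole as 100% inhibition.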

[12] = biological target: Luciferin 4-monooxygenase (Photinus pyralis) (UniProt P08659); assay: Biochemical firefly luciferase enzyme assay for NPC (AID 624030);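 note: purified P. pyralis luciferase at 10 nM with luciferin and ATP substrate; series mostly up to about 59 µM; nearly all actives have a fitted effect of over 70% in size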
Summary of the method: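 Direct inhibition of firefly luciferase enzyme (10 nM final, 50 mM Tris Acetate) assessed by luminescence within 5 minutes. Percent activity scaled between DMSO and PTC124 positive control, with concentration-effect curves classified by fit quality and response.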

Measured: Potency

Sequence of DNA dC->dU-editing enzyme APOBEC-3G (Homo sapiens) (Q9HC16 whole entry, looked up): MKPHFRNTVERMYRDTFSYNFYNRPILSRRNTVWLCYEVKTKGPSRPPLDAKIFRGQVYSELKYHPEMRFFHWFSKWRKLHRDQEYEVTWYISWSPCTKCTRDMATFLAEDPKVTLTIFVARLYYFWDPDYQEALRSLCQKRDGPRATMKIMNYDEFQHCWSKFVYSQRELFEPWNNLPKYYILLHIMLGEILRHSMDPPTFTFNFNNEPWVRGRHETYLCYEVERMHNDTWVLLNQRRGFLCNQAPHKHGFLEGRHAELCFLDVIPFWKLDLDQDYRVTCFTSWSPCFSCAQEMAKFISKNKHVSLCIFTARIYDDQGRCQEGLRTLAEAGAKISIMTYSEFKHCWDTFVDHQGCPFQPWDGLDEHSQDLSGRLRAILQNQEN
Sequence of 3',5'-cyclic-AMP phosphodiesterase 4B (Homo sapiens) (Q07343 whole entry, looked up): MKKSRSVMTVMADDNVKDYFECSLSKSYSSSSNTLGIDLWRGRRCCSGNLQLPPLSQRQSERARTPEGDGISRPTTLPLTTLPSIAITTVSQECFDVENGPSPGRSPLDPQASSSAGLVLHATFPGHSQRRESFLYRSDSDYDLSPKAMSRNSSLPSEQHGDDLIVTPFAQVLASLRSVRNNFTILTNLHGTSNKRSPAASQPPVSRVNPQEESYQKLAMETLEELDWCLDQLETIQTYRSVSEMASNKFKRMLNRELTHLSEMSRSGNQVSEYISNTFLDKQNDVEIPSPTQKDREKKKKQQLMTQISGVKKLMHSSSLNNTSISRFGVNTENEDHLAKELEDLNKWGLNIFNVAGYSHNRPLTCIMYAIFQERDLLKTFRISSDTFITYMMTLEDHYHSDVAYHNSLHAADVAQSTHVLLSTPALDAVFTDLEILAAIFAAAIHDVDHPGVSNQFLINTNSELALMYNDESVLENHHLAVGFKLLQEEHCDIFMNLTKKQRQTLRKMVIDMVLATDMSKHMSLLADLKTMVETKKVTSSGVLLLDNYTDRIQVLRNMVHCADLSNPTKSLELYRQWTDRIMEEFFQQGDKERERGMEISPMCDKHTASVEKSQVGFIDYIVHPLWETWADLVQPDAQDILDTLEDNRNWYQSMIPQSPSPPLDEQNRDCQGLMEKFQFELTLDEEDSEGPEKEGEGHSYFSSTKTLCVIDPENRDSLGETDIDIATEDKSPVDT
Sequence of Cytochrome P450 3A4 (Homo sapiens) (P08684 whole entry, looked up): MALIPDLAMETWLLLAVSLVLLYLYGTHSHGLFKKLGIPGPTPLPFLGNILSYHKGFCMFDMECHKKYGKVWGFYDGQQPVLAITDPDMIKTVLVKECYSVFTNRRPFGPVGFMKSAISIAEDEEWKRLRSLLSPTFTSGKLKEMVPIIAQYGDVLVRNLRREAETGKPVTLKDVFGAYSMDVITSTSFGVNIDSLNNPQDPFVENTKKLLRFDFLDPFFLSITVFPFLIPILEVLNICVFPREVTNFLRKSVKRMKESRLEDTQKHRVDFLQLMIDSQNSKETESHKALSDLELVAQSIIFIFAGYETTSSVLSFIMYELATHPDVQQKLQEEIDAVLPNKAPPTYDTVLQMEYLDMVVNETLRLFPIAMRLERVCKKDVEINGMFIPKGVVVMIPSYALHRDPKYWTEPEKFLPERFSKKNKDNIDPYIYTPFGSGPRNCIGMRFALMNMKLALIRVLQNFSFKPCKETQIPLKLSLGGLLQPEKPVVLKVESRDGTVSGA
Sequence of Cytochrome P450 1A2 (Homo sapiens) (P05177 whole entry, looked up): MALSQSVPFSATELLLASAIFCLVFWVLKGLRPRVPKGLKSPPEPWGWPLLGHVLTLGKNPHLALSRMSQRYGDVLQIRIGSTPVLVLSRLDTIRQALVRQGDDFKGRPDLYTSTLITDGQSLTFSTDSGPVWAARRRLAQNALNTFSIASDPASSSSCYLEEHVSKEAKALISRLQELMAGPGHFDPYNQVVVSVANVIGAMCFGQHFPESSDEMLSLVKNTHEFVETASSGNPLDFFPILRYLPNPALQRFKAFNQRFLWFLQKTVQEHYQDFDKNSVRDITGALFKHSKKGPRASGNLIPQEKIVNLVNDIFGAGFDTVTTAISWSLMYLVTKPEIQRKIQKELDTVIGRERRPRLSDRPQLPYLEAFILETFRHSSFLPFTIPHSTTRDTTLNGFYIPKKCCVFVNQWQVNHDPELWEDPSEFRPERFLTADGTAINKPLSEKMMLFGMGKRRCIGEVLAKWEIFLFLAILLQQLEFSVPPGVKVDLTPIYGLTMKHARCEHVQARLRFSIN
Sequence of Cytochrome P450 2C19 (Homo sapiens) (P33261 whole entry, looked up): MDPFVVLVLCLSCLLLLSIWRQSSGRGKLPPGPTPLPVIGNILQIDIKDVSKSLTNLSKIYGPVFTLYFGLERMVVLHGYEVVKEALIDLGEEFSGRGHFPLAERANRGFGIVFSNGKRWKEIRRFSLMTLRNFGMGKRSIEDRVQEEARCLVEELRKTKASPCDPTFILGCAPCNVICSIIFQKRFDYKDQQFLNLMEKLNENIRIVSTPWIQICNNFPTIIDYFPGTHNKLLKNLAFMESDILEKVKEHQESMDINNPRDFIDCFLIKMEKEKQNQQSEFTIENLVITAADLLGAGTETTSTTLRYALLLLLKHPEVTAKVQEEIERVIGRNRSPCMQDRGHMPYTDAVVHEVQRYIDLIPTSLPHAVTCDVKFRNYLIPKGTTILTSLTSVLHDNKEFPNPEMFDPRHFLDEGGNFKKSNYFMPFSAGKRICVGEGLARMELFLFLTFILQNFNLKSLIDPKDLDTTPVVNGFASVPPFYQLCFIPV
Sequence of Glucocorticoid receptor (Homo sapiens) (P04150 whole entry, looked up, the tested form may be a part): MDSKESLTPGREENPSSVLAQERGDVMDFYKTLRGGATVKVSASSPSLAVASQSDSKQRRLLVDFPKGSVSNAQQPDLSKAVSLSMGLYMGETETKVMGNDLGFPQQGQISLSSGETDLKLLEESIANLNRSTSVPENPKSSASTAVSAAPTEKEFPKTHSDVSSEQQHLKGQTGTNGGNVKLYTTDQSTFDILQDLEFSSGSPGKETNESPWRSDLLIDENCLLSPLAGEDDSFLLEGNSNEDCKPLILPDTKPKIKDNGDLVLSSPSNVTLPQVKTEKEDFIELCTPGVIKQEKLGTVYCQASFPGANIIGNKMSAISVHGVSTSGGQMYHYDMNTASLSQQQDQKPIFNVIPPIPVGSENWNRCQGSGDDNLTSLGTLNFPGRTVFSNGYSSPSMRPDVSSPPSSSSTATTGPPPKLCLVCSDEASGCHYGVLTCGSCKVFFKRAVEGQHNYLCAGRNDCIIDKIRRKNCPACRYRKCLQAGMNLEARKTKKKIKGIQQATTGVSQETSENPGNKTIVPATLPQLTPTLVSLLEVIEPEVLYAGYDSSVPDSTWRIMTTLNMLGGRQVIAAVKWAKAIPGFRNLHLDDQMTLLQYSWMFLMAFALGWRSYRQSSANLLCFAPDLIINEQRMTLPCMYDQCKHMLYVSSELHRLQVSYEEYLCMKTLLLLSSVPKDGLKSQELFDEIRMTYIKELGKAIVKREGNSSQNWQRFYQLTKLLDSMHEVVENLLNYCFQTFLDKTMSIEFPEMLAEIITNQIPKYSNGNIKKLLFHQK
Sequence of Cytochrome P450 2C9 (Homo sapiens) (P11712 whole entry, looked up): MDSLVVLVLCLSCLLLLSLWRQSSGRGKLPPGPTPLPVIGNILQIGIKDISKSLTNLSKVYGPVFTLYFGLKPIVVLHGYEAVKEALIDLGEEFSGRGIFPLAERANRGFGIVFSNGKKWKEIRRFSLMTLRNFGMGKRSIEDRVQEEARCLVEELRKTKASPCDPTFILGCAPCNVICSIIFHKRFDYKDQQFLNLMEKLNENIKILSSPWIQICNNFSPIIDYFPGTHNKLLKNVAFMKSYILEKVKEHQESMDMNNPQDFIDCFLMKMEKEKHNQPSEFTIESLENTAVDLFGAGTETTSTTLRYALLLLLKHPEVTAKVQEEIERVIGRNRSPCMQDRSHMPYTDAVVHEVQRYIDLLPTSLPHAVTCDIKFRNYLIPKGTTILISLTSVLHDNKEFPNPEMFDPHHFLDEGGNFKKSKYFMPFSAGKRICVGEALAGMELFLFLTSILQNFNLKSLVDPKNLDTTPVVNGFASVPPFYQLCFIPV
Sequence of Cytochrome P450 2D6 (Homo sapiens) (P10635 whole entry, looked up): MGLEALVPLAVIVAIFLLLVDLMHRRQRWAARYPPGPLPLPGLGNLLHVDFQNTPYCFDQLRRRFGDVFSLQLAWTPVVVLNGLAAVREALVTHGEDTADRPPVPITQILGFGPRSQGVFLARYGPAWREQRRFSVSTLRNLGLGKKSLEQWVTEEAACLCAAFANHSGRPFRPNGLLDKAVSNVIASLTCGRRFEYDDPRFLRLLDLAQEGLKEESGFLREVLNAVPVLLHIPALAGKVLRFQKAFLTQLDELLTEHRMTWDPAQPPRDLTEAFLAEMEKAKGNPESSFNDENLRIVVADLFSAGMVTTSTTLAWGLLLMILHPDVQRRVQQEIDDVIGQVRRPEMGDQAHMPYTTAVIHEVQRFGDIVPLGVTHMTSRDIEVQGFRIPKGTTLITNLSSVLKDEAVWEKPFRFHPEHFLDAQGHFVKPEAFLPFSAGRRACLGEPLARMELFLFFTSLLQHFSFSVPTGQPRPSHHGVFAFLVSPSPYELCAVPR
Sequence of Luciferin 4-monooxygenase (Photinus pyralis) (P08659 whole entry, looked up): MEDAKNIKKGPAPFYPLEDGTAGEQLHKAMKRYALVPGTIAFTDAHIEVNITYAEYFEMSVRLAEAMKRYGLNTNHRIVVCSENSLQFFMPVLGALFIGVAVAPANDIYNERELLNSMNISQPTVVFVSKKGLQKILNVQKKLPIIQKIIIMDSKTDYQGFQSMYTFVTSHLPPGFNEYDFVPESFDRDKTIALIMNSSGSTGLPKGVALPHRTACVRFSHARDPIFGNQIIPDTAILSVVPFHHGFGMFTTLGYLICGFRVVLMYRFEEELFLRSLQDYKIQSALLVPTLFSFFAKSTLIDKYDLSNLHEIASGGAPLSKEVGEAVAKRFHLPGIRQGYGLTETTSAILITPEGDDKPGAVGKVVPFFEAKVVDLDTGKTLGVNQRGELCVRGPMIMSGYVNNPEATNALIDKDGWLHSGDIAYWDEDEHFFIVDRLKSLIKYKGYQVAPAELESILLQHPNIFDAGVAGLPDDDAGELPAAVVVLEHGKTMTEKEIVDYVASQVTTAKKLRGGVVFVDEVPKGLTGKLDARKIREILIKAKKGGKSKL

O=c1c(O)c(-c2ccc(O)cc2)oc2cc(O)ccc12
inactive: [2] > 46 µM | [3] > 46 µM | [4] | [5] | [8]
active: [1] 0.1 µM | [6] 10 µM | [7] 15.8 µM

O=c1c(O)c(-c2ccc(O)cc2)oc2ccc(O)cc12
active: [1] 0.2 µM
inactive: [2] > 46 µM | [3] > 46 µM | [4] | [5] | [9] | [10] | [8]

COc1ccccc1-c1oc2ccccc2c(=O)c1OC
active: [1] 0.2 µM | [6] 25.1 µM | [7] 7.94 µM
inactive: [2] > 46 µM | [3] > 46 µM | [4] | [9] | [10] | [8]

O=c1cc(-c2cccc(O)c2O)oc2ccccc12
active: [1] 1 µM | [4] 3.98 µM | [6] 12.6 µM
inactive: [2] > 46 µM | [3] > 46 µM | [5] | [9] | [8]

COc1cc2oc(-c3ccccc3)cc(=O)c2cc1O
active: [1] 1 µM
inactive: [2] > 46 µM | [3] > 46 µM | [4] | [5] | [6] | [11] | [8]

COc1cc(C(=O)O[C@@H]2CC(C)=CC[C@@]3(C)CC[C@](O)(C(C)C)[C@H]23)ccc1O
inactive: [2] > 46 µM | [3] > 46 µM | [4] | [5]
active: [1] 15.8 µM | [6] 15.8 µM

Cc1ccc(C[C@H](Cc2nc3ccccc3[nH]2)c2nc3ccccc3[nH]2)cc1
active: [1] 3.98 µM | [6] 12.6 µM | [10] 0.0794 µM | [7] 5.01 µM
inactive: [2] > 46 µM | [3] > 46 µM | [4] | [5]

COc1cc2c(cc1OC)C(=O)N(C)CC2
active: [1] 2 µM
inactive: [2] > 46 µM | [3] > 46 µM | [4] | [6] | [11] | [10] | [7] | [8]

C=C(CO)[C@H]1Cc2c(ccc3c2O[C@H]2COc4cc(OC)c(OC)cc4[C@@H]2C3=O)O1
inactive: [1] | [2] > 46 µM | [3] > 46 µM | [4] | [5] | [6] | [10]

COc1ccc2oc(-c3ccccc3)c(OC)c(=O)c2c1
inactive: [2] > 46 µM | [3] > 46 µM | [4] | [5] | [9] | [8]
active: [1] 0.501 µM | [6] 25.1 µM | [11] 31.6 µM

CCCc1c(OCCCOc2ccc(OCC(=O)O)cc2)ccc(CC=O)c1O
inactive: [2] > 46 µM | [3] > 46 µM | [4] | [5] | [8]
active: [1] 31.6 µM

COc1ccccc1-c1cc(=O)c2cc(O)ccc2o1
active: [1] 0.2 µM | [11] 12.6 µM | [7] 0.398 µM
inactive: [2] > 46 µM | [3] > 46 µM | [4] | [6] | [9] | [10] | [8]

COc1ccc(-c2cc(=O)c3ccc(O)cc3o2)cc1
inactive: [2] > 46 µM | [3] > 46 µM | [4] | [9] | [10] | [8]
active: [1] 0.158 µM | [11] 7.94 µM | [7] 3.16 µM

CC(=O)Oc1cc(OC(C)=O)c2c(=O)cc(-c3ccc(OC(C)=O)c(OC(C)=O)c3)oc2c1
inactive: [2] > 46 µM | [3] > 46 µM | [5] | [6] | [9] | [10] | [7] | [8]
active: [1] 3.16 µM | [4] 10 µM

COc1ccc([C@@H]2CC(=O)c3c(O)cc(O[C@@H]4O[C@@H](CO[C@@H]5O[C@@H](C)[C@@H](O)[C@@H](O)[C@H]5O)[C@@H](O)[C@@H](O)[C@H]4O)cc3O2)cc1O
inactive: [1] | [2] > 46 µM | [3] > 46 µM | [4] | [5] | [6] | [10]

C[C@H](O)[C@H](O)[C@@H](O)c1cnc2nc(N)[nH]c(=O)c2n1
inactive: [1] | [2] > 46 µM | [3] > 46 µM | [4] | [5] | [6] | [10]

COc1cccc2oc(-c3ccc(O)cc3)cc(=O)c12
inactive: [2] > 46 µM | [3] > 46 µM | [4] | [9] | [8]
active: [1] 0.398 µM | [6] 12.6 µM | [11] 15.8 µM | [7] 10 µM

COc1cc2ccc(=O)oc2c(O)c1OCC=C(C)C
active: [1] 1.58 µM | [7] 10 µM
inactive: [2] > 46 µM | [3] > 46 µM | [4] | [5] | [9] | [8]

O=c1cc(-c2ccccc2O)oc2cc(O)cc(O)c12
inactive: [2] > 46 µM | [3] > 46 µM | [4] | [5] | [8]
active: [1] 0.251 µM | [6] 5.01 µM | [11] 3.98 µM | [7] 3.98 µM

CC(C)OC(=O)c1cc2c(OC[C@@H](O)CNC(C)(C)C)cccc2[nH]1
active: [1] 31.6 µM
inactive: [2] > 46 µM | [3] > 46 µM | [4] | [8] | [12]

C/C(=C\CNc1ncnc2c1ncn2[C@@H]1O[C@@H](CO)[C@@H](O)[C@H]1O)CO
inactive: [1] | [2] > 46 µM | [3] > 46 µM | [4] | [5] | [6] | [10] | [7]

COc1cc2c(cc1OC)-c1c(OC)c(OC)cc3ccnc(c13)C2=O
active: [1] 0.0794 µM | [11] 2.51 µM
inactive: [2] > 46 µM | [3] > 46 µM | [4] | [9] | [8]

O=c1cc(-c2ccc(O)cc2O)oc2ccccc12
active: [1] 1.26 µM | [6] 5.01 µM | [11] 3.16 µM
inactive: [2] > 46 µM | [3] > 46 µM | [4] | [5] | [9] | [10] | [8]

OC[C@@H]1O[C@@H](n2cnc3c(NCc4ccco4)ncnc32)[C@H](O)[C@H]1O
inactive: [1] | [2] > 46 µM | [3] > 46 µM | [4] | [5] | [6] | [10] | [7]

COc1cc2oc(-c3ccccc3)cc(=O)c2cc1OC
active: [1] 0.2 µM | [11] 15.8 µM
inactive: [2] > 46 µM | [3] > 46 µM | [5] | [6] | [9] | [10] | [8]

O=C(/C=C\c1ccc(O)c(O)c1)O[C@H]1C[C@@](O)(C(=O)O)C[C@H](O)[C@@H]1O
inactive: [1] | [2] > 46 µM | [3] > 46 µM | [4] | [5] | [6] | [10] | [7]

CC(C)C[C@H](NC(=O)[C@@H](NC(=O)N[C@@H](Cc1ccccc1)C(=O)O)[C@H]1CCN=C(N)N1)C(=O)N[C@H](C=O)Cc1ccccc1
inactive: [1] | [2] > 46 µM | [3] > 46 µM | [4] | [6] | [10]

COc1ccc(-c2coc3cc(O[C@@H]4O[C@@H](CO)[C@@H](O)[C@@H](O)[C@H]4O)cc(O)c3c2=O)cc1
inactive: [1] | [2] > 46 µM | [3] > 46 µM | [4] | [6] | [10] | [7]

Nc1ccccc1C(=O)C[C@@H](N)C(=O)O
inactive: [1] | [2] > 46 µM | [3] > 46 µM | [4] | [5] | [6] | [10] | [7]

CC1(C)CC[C@]2(C(=O)O)CC[C@]3(C)C(=CC[C@@H]4[C@@]5(C)CC[C@H](O)C(C)(C)[C@@H]5CC[C@@]43C)[C@@H]2C1
inactive: [1] | [2] > 46 µM | [3] > 46 µM | [4] | [6] | [10] | [7]

CC(=O)[C@@H]1[C@H]2[C@@H](C(=O)[C@H]3OC[C@H]2O3)[C@@H]2C=Cc3ccccc3N12
active: [1] 31.6 µM
inactive: [2] > 46 µM | [3] > 46 µM | [5]

COc1cc(-c2cc(=O)c3ccccc3o2)ccc1O
active: [1] 0.0794 µM | [6] 6.31 µM | [11] 15.8 µM | [10] 31.6 µM | [7] 6.31 µM
inactive: [2] > 46 µM | [3] > 46 µM | [5] | [9] | [8]

CCCCCCCCCCCCCCCCOC[C@@H](COCC(F)(F)F)OP(=O)(O)OCO
inactive: [1] | [2] > 46 µM | [3] > 46 µM | [4] | [5] | [10]

C=C1CC[C@@H](O)C/C1=C/C=C1\CCC[C@]2(C)[C@@H]1CC[C@H]2[C@@H](C)/C=C\[C@@H](C)C(C)C
inactive: [1] | [2] > 46 µM | [3] > 46 µM | [4] | [10]
active: [6] 20 µM | [7] 20 µM

O[C@@H]1CC[C@H]2Cc3ccccc3N=C21
active: [1] 15.8 µM
inactive: [2] > 46 µM | [3] > 46 µM | [4] | [5] | [6] | [7]
